Bioassay records (PubChem BioAssay)
D1 antag = antagonists of human D1 dopamine receptor; P21728; HEK293 TREx D1 cells, calcium flux, dopamine EC80; active compounds read low; activity change, negative = inhibition, % at 10 µM; 3.2% of 360,000 active; AID 504652; in the data active means activity change below about -30%
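Kinetic fluorescence of a calcium dye serves as the read-out. D1-expressing Hek293 Trex cells, induced overnight at 30 C, are exposed to compound for 180 s before an EC80 dopamine addition, then read 180 s further.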
D1 potentiator = potentiators of human D1 dopamine receptor; P21728; potentiation, % at 10 µM; AID 504651; HEK293 TREx D1 cells, calcium flux, dopamine EC20 potentiation; 0.036% of 360,000 active; in the data active means potentiation above about 30%
D1 ag = human D1 receptor agonism. 1% of 360,000 active. AID 504660. HEK293 T-REx D1 cells, calcium flux, agonist mode. activation, % at 2 µM; in the data active means activation above about 30%
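Agonism was scored from calcium flux recorded over 180 s (1 read/s) after pintool compound addition, following a 10-cycle baseline. Cells were inducible force-coupled HEK293 TREx D1, plated overnight at 30 C and loaded with no-wash calcium dye.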
D3 ag = D3 dopamine receptor (human) agonism; P35462; 0.58% of 410,000 active; D3R DiscoveRx beta-arrestin cells, luminescence, 90 min; max activation, %; in the data active means max activation above about 30%
Target sequence (P35462 whole entry, looked up): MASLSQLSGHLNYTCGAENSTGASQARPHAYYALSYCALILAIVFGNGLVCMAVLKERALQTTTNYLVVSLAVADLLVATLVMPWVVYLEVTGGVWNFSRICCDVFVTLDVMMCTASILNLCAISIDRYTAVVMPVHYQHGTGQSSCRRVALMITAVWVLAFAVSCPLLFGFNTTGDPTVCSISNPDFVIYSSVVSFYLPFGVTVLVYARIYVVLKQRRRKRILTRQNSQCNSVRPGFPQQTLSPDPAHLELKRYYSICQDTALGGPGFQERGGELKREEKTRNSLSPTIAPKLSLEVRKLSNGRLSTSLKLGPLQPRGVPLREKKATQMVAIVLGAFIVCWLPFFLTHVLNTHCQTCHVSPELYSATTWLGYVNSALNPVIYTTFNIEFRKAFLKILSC
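Cells at 1500/well, incubated overnight, then treated with pinned compounds (dopamine as control) for 90 min at 37 degrees C. DiscoveRx reagent added for 30 - 60 minutes at room temperature; luminescence read.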
DRD3 antagonist = antagonists of human D3 dopamine receptor. D3R cells, DiscoveRx beta-arrestin luminescence, antagonist mode; active compounds read low. max response, negative = inhibition, %. 2.5% of 360,000 active. AID 652054; in the data active means max response below about -50%; inconclusive means no clear call, values can overlap the other calls
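Cells plated overnight at 1500 cells/well, then exposed to library compounds with dopamine controls for 90 minutes at 37 degrees C. DiscoveRx reagent added for 30–60 minutes at room temperature; luminescence read, quantitative HTS format.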
BCR signal inh = blocks chronic active B-cell receptor signaling; Potency, µM (series often up to 46.1 µM), actives largely listed as inhibitors; AID 493014; 0.05% of 340,000 active; ABC-DLBCL IkBa-CBG/CBR reporter, luminescence ratio, 4 h; active means well fitted inhibition curve with a large enough effect in the signal ratio, with a control signal flat, not every such curve was filed as active; inconclusive means small, poorly fitted or top-dose-only effect, or effect the other way, or a change in a side signal; the % refers to the signal ratio
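Doxycycline induced both beetle luciferases in TMD8 lymphoma cells; IKK-driven degradation limits the IkappaBalpha-fused green signal, while red luminescence normalises for cell number and nonspecific effects. Compounds tested up to 46 uM, 4 hrs.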
Numbers stand for hits; n = inactive; u = inconclusive; x = no result given; ! = not confirmed by another sample. In the library only some 6% were active in any assay of this set; here they are far more common.

SMILES	D1 antag	D1 potentiator	D1 ag	D3 ag	DRD3 antagonist	BCR signal inh
CCc1nc2ccc(C(=O)NC3CCN(Cc4ccccc4)CC3)cn2c1N(CC)Cc1cccc(Br)c1	x	x	x	n	-78.2	x
CCCS(=O)(=O)N1CCCC(C(=O)Oc2ccccc2Cl)C1 (stereo unspecified)	n	n	n	n	n	n
O=C(Nc1ccc2nc(SCC(=O)N3CCOCC3)sc2c1)c1cccc(Cl)c1	n	n	n	n	x	x
Cc1ccc(-n2nc(C)c3c2OC(N)=C(C#N)C3c2ccccc2F)cc1 (stereo unspecified)	n	n	n	n	-52	u
O=C(Cn1cc(COc2ccccc2[N+](=O)[O-])nn1)c1ccc(O)cc1	x	x	x	37	n	x
Cc1nc2c(c(C)c1CCC(=O)N1CCN(c3ccccc3)CC1)c(=O)n(C)c(=O)n2C	n	n	n	n	x	x
Cc1cccc(OCC(=O)NC2CCCCCC2)c1C	n	n	n	n	n	n
O=C(NCc1cccs1)C1CCC(CNS(=O)(=O)c2ccccc2)CC1 (stereo unspecified)	-33	n	n	n	n	n
O=C(CSc1nc2c(c(=O)[nH]1)CN(Cc1ccc3c(c1)OCO3)CC2)Nc1ccc(F)cc1	n	n	n	n	x	x
N#C/C(=C\c1ccc(-c2ccc(F)cc2F)o1)c1nc2ccccc2[nH]1	n	n	151	n	x	x
O=C1N(Cc2cccc(C(F)(F)F)c2)c2ccccc2S(=O)(=O)N1c1cccc(Cl)c1	n	n	n	n	x	n
COc1ccc(CNC(=O)Cc2ccc(NC(=O)C3=C(C)OCCS3)cc2)cc1	n	n	n	n	n	20µM
O=C(NCCc1ccccc1)c1nn(-c2ccc(F)cc2)nc1CO	n	n	n	n	x	x
O=C(CSc1nc2c(c(=O)[nH]1)CN(Cc1ccc(F)cc1)CC2)Nc1cccc(C(F)(F)F)c1	n	n	n	n	x	x
CCOC(=O)c1c(C)[nH]c(CCC(=O)Nc2ccc(Cl)cc2C)c1C	n	n	n	n	x	x
CCOc1ccc(NC(=O)CN(C)Cc2ccc3c(c2)OCO3)cc1S(=O)(=O)N1CCCC1	-35	n	n	n	-68	n
CNCCCOc1cccc(Oc2ccccc2)c1	n	n	n	n	u	u
O=C(Nc1ccc(F)cc1)C(c1cccc(F)c1)N1CCN(Cc2c(F)cccc2Cl)CC1 (stereo unspecified)	x	x	x	n	n	x
CC(=NCCc1ccccc1)C1=C(O)CCC1=O	n	n	n	n	n	n
CCNC(=O)[C@@H]1CCCN1C(=O)[C@H](CCCN=C(N)N)NC(=O)[C@H](CC(C)C)NC(=O)[C@@H](Cc1c[nH]c2ccccc12)NC(=O)[C@H](Cc1ccc(O)cc1)NC(=O)[C@H](CO)NC(=O)[C@H](Cc1c[nH]c2ccccc12)NC(=O)[C@H](Cc1cnc[nH]1)NC(=O)[C@@H]1CCC(=O)N1	x	x	x	n	x	x
CS(=O)(=O)N1CCC(C(=O)NCc2ccc3c(c2)OCO3)CC1	-35	n	n	n	n	n
Cn1c(C(=O)NCc2ccc(Cl)cc2)cc2c(=O)n(C)c3ccccc3c21	n	n	n	n	x	x
CN(CCOc1ccc(F)cc1)Cc1ccccc1	n	n	n	n	-69	u
CCN(C(=O)CSc1nc2ccccc2n1Cc1cc(C)ccc1C)c1ccccc1	n	n	n	n	x	x
Cc1cc(C)c2c(=O)n(CC(=O)NCCCN3CCN(c4ccccc4F)CC3)sc2n1	n	n	n	n	-70	n
SMILES	D1 antag	D1 potentiator	D1 ag	D3 ag	DRD3 antagonist	BCR signal inh
CCN1CCN(CC(=O)N/N=C/c2cc(Br)cs2)CC1	n	n	n	n	-53	n
COc1ccc(NS(=O)(=O)c2c(C)n(C)c(=O)n(C)c2=O)cc1OC	-30.9	n	n	n	n	n
Cc1ccc(OCCCCNC2CCCCC2)c(C)c1	n	n	56.8	n	-79.4	n
CCCCC(=O)NC(=S)NNC(=O)CC#N	n	n	n	n	n	u
COC(=O)c1ccc(N2C(c3cc(OC)cc(OC)c3)=Cc3ccc(-c4ccc(C(N)=O)cc4)cc3C2CC(=O)C2CC2)cc1 (stereo unspecified)	x	x	x	n	n	x
CC(C)CN(C(=O)COC(=O)c1cccnc1Cl)c1c(N)n(Cc2ccccc2)c(=O)[nH]c1=O	-35	n	n	n	n	n
CC1=CC(C)[C@H](/C=N/n2c(=O)[nH]c3c([nH]c4ccc(Br)cc43)c2=O)C(C)C1 (stereo partly specified)	n	n	n	n	-67	n
CC1(C)Cc2cccc(OCC(=O)NCc3ccccc3F)c2O1	-35.4	n	n	n	n	n
Cc1ccc(OCc2nc3ccccc3n2CCOc2ccc(Cl)cc2)cc1	n	n	40.9	n	x	x
CCOC(=O)c1ccc(N2C(=O)c3n[nH]c(C)c3C2c2ccc(OCC)cc2)cc1 (stereo unspecified)	n	n	n	n	x	x
C=CCNC(=O)CN1C(=O)CSc2ccc(S(=O)(=O)N3CCOCC3)cc21	x	x	x	n	n	x
Cc1ccc2nc3sc(C(=O)Nc4ccc(N5CCOCC5)cc4)c(N)c3cc2c1	n	n	38.7	x	x	u
COc1ccccc1CNC(=O)CN(c1cccc([N+](=O)[O-])c1)S(C)(=O)=O	-34.8	n	n	n	n	n
COc1ccc(-c2csc(Nc3ccccc3)[n+]2Cc2ccccc2)cc1	n	n	n	n	n	n
CCN1C(=O)C(CC(=O)Nc2ccc(OC)cc2)N(CCc2ccc(OC)cc2)C1=S (stereo unspecified)	-33	n	n	n	n	u
COCCNC(=S)N1CCC(C(=O)c2ccc(Cl)cc2)CC1	x	x	x	n	n	x
COc1ccccc1N1C(N)=NC(N)=NC1(C)C	n	n	n	n	-53!	n
Cc1nn(CC(=O)NCc2cc3ccccc3[nH]2)c(C)c1[N+](=O)[O-]	-41.0	n	n	n	n	n
O=C(NCCCN=C1NS(=O)(=O)c2ccccc21)c1ccc(S(=O)(=O)N2CCCCC2)cc1	-35	n	n	n	n	u
Cc1cc(C)c(C#N)c(SCc2nnc(-c3ccccc3[N+](=O)[O-])o2)n1	n	n	38.5	n	n	u
N#Cc1ccc(-c2ccccc2)nc1SCCN1CCOCC1	n	n	n	n	n	n
O=C(CCCC(=O)OCC(=O)c1cccs1)Nc1ccc(Oc2ccccc2)cc1	-42	n	n	n	n	u
COc1ccc(-n2ncc3c(SCC(=O)N4CCN(c5ccccc5OC)CC4)ncnc32)cc1	-52.5	n	n	n	n	n
Cc1ccc(-n2ncc3c(SCC(=O)NNC(=O)C(C)C)ncnc32)cc1	-54	n	n	n	n	n
COc1ccc(NC(=O)COC(=O)CC2CC3CCC2C3)c([N+](=O)[O-])c1 (stereo unspecified)	-97	n	n	n	n	n
O=C1C(Cl)=C(N2CCOCC2)C(=O)N1c1ccc(Br)cc1	n	n	n	n	-69	n
CC(=O)Oc1cccc(C)c1	x	x	x	n	x	x
CCOC(=O)c1ccc(NC(=O)CCCn2c(=O)c3cccn3c3cccnc32)cc1	n	n	n	n	x	x
O=Cc1cccc(OCc2cn(CC(=O)c3ccc(O)cc3)nn2)c1	x	x	x	n	-53	x
